Rows were chosen to be rich in hits. Some 8.8% of all compounds tested hit in one or more screens of this group.
IL1B secr inh – blocks inflammasome-driven IL-1 beta release | THP-1 LPS/ATP IL-1B secretion, AlphaLISA, 16 h; hits give low values | AID 743279 | 360,000 compounds, 4.7% hits | activity change, % at 57.5 µM; in the data active = activity change below about -50%; inconclusive = mostly about -30% to -49%
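THP-1 cells pretreated 1 hr with compounds (up to 57.5 uM final), then stimulated with LPS (250 ng/mL final) plus ATP (1.25 mM final); secreted IL-1B measured by AlphaLISA after 16 hr, decreased signal indicating inhibition.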
HT1080-NT tox – kills 2HG-producing HT-1080-NT fibrosarcoma cells; 360,000 compounds, 1.6% hits; Potency, µM (doses to about 46.1 µM), without a hit: at the highest dose activity, negative = less viability, actives largely listed as cytotoxic; HT-1080-NT fibrosarcoma viability, CellTiter-Glo ATP luminescence, 48 h; AID 686970;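 note: NT is the 2HG producing partner of a matched IDH1 knockdown line; potency is the fitted concentration of half-maximal effect; 0% = DMSO-treated cells and -100% = media-only wells without cells; nearly all actives have a fitted effect of over 55% in size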
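Fibrosarcoma NT cells, 750 per well in 5% FBS RPMI, were exposed to compound for 48 hours. Viability: CellTiter-Glo luminescence.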
KB-V1 MDR tox – kills drug-selected multidrug resistant KB-V1 cells. Potency, µM (series often up to 46.1 µM), actives largely listed as cytotoxic. KB-V1 MDR cells viability, CellTiter-Glo, 72 h. AID 1347076. 400,000 compounds, 3.4% hits; note: potency is the fitted concentration of half-maximal effect; nearly all actives have a fitted effect of over 60% in size
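Cytotoxicity toward P-gp-expressing KB-V1 cells was determined as loss of CellTiter-Glo luminescence after 72 h at 37 degrees C. Compounds were tested in quantitative HTS format across a concentration range, with curves fitted to normalized data.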
KB-3-1 tox – KB-3-1 parental cell cytotoxicity. KB-3-1 viability, CellTiter-Glo ATP luminescence, 72 h. 400,000 compounds, 1.4% hits. Potency, µM (series often up to 46.1 µM), actives largely listed as cytotoxic. AID 1347075; note: potency is the fitted concentration of half-maximal effect; nearly all actives have a fitted effect of over 60% in size
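Viability of parental KB-3-1 cells, measured by CellTiter-Glo luminescence, followed a 72 h incubation at 37 °C with pinned compounds in phenol-red-free DMEM containing 10% FBS.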
HT1080 IDH1KD tx – kills HT-1080 cells with IDH1 knockdown; 360,000 compounds, 2% hits; HT-1080 IDH1 knockdown viability, ATP luminescence, 48 h; AID 686971; Potency, µM (highest dose often 46.1 µM), for the others: at the top dose activity, negative = toxicity, actives largely listed as cytotoxic;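 note: potency is the fitted concentration of half-maximal effect; 0% = DMSO wells and -100% = cell-free medium wells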
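HT-1080-IDH1KD cells (IDH1 knocked down), 750/well in RPMI with 5% FBS, treated with compound 48 h at 37 degrees C. Viability by CellTiter-Glo luminescence, normalised to DMSO and no-cell wells; concentration-response curves classed.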
The depositor's hits bear a star; i = inactive; ? = inconclusive; · = no result shown. Unless noted, calls come from the whole dose curve; as a rule, active = well fitted curve in the direction sought with a large enough effect; inconclusive = small, poorly fitted or top-dose-only effect, or another doubt; inactive = no such curve, though single readings can be large; an effect the other way counts as inactive or inconclusive. Unless noted, % is set by controls: 0 for no effect and ±100 for the full control effect.

SMILES	IL1B secr inh	HT1080-NT tox	KB-V1 MDR tox	KB-3-1 tox	HT1080 IDH1KD tx
COc1ccc(CN2C(=O)C(CC(=O)NCCc3ccccn3)CC(C(=O)N3CCCCCC3)=C2C)cc1 (stereo not drawn)	·	-12.3%	?	·	-6.4%
C[C@@H]1C=CC(=O)O[C@@H]1c1ccc(Cl)cc1	-108.0*	?	?	i	?
CCOC(=O)c1c(C)[nH]c(C)c1C(=O)COC(=O)/C=C/c1ccco1	9.0	-11.5%	i	i	2.9%
O=C(Nc1cccnc1)C1CCN(S(=O)(=O)c2ccc(Cl)cc2)CC1	17.6	-1.0%	·	·	0.9%
COc1ccc(COC(=O)NC2CCN(S(=O)(=O)c3ccc(OC)cc3)CC2)cc1	-2.0	7.5%	7.31µM*	i	-1.2%
CC(C)(C)NCC(O)(c1ccc(Cl)cc1)c1ccc(Cl)cc1	0.0	13µM*	?	i	14.6µM*
CCC(C)Cn1cnc2c(SCc3ccccc3F)nc(N)nc21 (stereo not drawn)	-56.1*	-21.9%	i	i	-21.7%
C/C=C/c1cccc(-c2nc(C(=O)N3CCCCC3)cc3c2[C@@H](CCO)N(C(=O)NC(C)C)C3)c1	-20.7	13.2%	i	i	15.8%
C=CCNC(=O)CN1CCC(c2nc3cc(C)c(C)cc3[nH]2)CC1	-2.4	1.6%	i	i	-9.1%
O=C(NCc1ccccc1)c1cccc(COc2ccccc2Cl)c1	-63.1*	-18.5%	?	i	-22.4%
O=C(Cn1ncc2c([nH]c3ccccc32)c1=O)Nc1cccc(C(F)(F)F)c1	·	·	i	i	·
COc1cccc(NS(=O)(=O)c2cc(-c3cnc(C4CC4)o3)ccc2C)c1	·	·	7.31µM*	4.11µM*	·
CC(OC(=O)CCc1c[nH]c2ccccc12)C(=O)c1ccccc1 (stereo not drawn)	-13.1	17.4%	i	i	15.0%
C/C(=N\Nc1ccc([N+](=O)[O-])cc1)c1ccc(N)cc1	-2.0	?	?	i	-7.2%
O=C(CNCc1ccccc1Cl)Nc1ccccc1N1CCCCC1	21.4	-7.6%	i	i	-2.8%
COc1ccc(C(C)NC(=O)c2ccc(Br)cc2)cc1OC (stereo not drawn)	-10.3	2.4%	16.4µM*	i	0.9%
CCNC(=O)COc1ccc(/C=C2\COc3ccccc3C2=O)cc1OC	-102.2*	?	i	i	25.9µM*
CC(C)n1nnnc1C1c2ccccc2C(=O)N1C1CC1 (stereo not drawn)	12.3	-1.6%	i	i	4.4%
CN(C)C(=O)c1cccc(-c2cccc(-c3nc(C(=O)NCc4ccccc4)cc4c3[C@@H](CCO)N(S(=O)C(C)(C)C)C4)c2)c1 (stereo partly drawn)	-55.2*	?	i	?	?
CN1C(=O)C(O)(CC(=O)c2ccc(F)cc2)c2cc(Br)ccc21 (stereo not drawn)	36.3	?	i	25.9µM*	-2.2%
CCNC(=S)NNC(=O)c1csc2ccccc12	-16.3	-20.2%	?	?	?
CCCOc1ccc(C(F)(F)F)cc1NC(=O)c1cc(C)on1	-18.6	0.7%	i	i	0.5%
C#CCOCCOCCOCCNc1nc(N2CCN(C(=O)CCCCCCCCCCNC(=O)[C@H](CCCCN)n3cc(CCO)nn3)CC2)nc(N2CCN(C(=O)CCCCCCCCCCNC(=O)[C@H](CCCN=C(N)N)n3cc(C[C@@H](C)CC)nn3)CC2)n1	-98.1*	?	i	?	?
Oc1ccccc1CNCC12CC3CC(CC(C3)C1)C2	-86.6*	?	i	i	-25.8%
CC(C)(C)NNC(=S)Nc1cccc(F)c1	·	2.91µM*	i	i	5.8µM*
SMILES	IL1B secr inh	HT1080-NT tox	KB-V1 MDR tox	KB-3-1 tox	HT1080 IDH1KD tx
c1cc2c3c(cccc3c1)NC1(CCC3(CC1)Nc1cccc4cccc(c14)N3)N2	-29.9	20.6µM*	i	i	?
CN(Cc1ccccc1)Cc1nc2c(c(=O)n(C)c(=O)n2C)n1Cc1ccc(F)cc1	39.6	0.4%	9.2µM*	i	0.9%
CCCCC[C@@H](/C=C/C1C(=O)C=C[C@H]1C/C=C\CCCC(=O)O)OC(C)=O (stereo partly drawn)	-77.2*	8.3%	i	i	4.2%
O=c1c2cc(N3CCOCC3)ccc2[nH]c(=S)n1Cc1ccco1	9.7	?	13µM*	i	?
Cc1ccsc1C(=O)NC(C)c1ccccc1 (stereo not drawn)	-3.6	3.6%	i	i	1.1%
Cn1nc(C(F)(F)F)c(/C=N/OC(=O)c2ccccc2)c1Sc1ccc(Cl)cc1	?	-27.7%	i	?	-20.8%
CCOC(=O)c1ccc(N/C=C/C(=O)C(C)(C)C)cc1	-25.0	-2.4%	i	i	-1.4%
Cc1nc(N2CCN(c3ccccn3)CC2)c2c(C)c(C(=O)Nc3ccccc3F)sc2n1	-8.7	6.2%	?	20.6µM*	11.4%
CCCCN(C)C(=O)Cn1cnc2sc(C)c(S(=O)(=O)N3CCC(C)CC3)c2c1=O	·	·	i	i	·
O=C(COC(=O)c1ccc(OC(F)F)cc1)NCCC1=CCCCC1	-5.3	7.4%	?	?	2.3%
COc1ccc(C(C)NC(=O)c2cccc([N+](=O)[O-])c2)cc1OC (stereo not drawn)	-5.4	-2.3%	16.4µM*	i	0.0%
COc1ccc(CCNC(=O)CC(Cc2ccc(C)cc2)C(=O)O)cc1OC (stereo not drawn)	9.3	0.0%	i	i	7.5%
CCc1cnc2c(c1SCc1c(F)cccc1Cl)c(=O)n(C)c(=O)n2C	·	·	i	i	·
Cc1coc2c1C(=O)C(=O)c1c-2ccc2c(C)cccc12	-12.0	-10.6%	9.2µM*	9.2µM*	-14.2%
CCCS(=O)(=O)NC(=O)C1(C)CCCN(C(=O)c2ccccc2F)C1 (stereo not drawn)	-70.6*	24.2%	i	i	9.9%
Cc1ccc(S(=O)(=O)N2C[C@H]3n4c(=O)ccc(=O)n4C[C@H](OC(=O)NCc4ccco4)[C@@]3(O)C2)cc1	-54.4*	-9.3%	?	i	-15.5%
COc1ccc(/C=C2\CCc3ccccc3C2=O)cc1Cn1nc(C)cc1C	-50.9*	?	18.4µM*	?	?
Cc1ccc(CSC2=NCCN2C(=O)c2ccc([N+](=O)[O-])cc2)cc1	33.9	15.2%	i	i	18.8%
O=C(Nc1ccc2c(c1)OCO2)C1Cc2c(-c3ccccc3Oc3ccccc3)ccnc2O1 (stereo not drawn)	-21.8	?	i	i	?
Cc1nc(N2CCC(C)CC2)c2c(C)c(C(=O)Nc3ccc(C(F)(F)F)cc3)sc2n1	-84.2*	?	?	i	?
O=C(CNCC1CCCO1)Nc1ccc(N2CCCCCC2)cc1 (stereo not drawn)	0.0	4.4%	20.6µM*	i	-27.7%
COc1cccc(C=C2SC(=S)NC2=O)c1	-7.3	-9.5%	?	?	-5.4%
